Compound activity deposited in PubChem BioAssay by Sanford-Burnham Center for Chemical Genomics.
An excerpt weighted towards active compounds, which were near 28% of everything screened.
CYP2C9 activ = increases human cytochrome P450 2C9 activity | P11712 | recombinant CYP2C9, luciferin-H conversion, luminescence; active compounds read high; factor 1 = untreated enzyme, 0 = blocked | activation factor at 5 µM | 1.4% of 96,000 active | AID 1024;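 active = activation factor of 2 or more for CYP2C9 at a 5 µM dose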
CYP2C9 inhib = human CYP2C9 inhibition; CYP2C9 Supersomes, luciferin-H conversion, luminescence; inhibition, % at 5 µM; 20% of 96,000 active; AID 777;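 active = blocking of liver enzyme CYP2C9 beyond about 50% at 5 µM, limit read from the data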
CYP2C19 inhib = inhibitors of human CYP2C19. inhibition, % at 5 µM. 21% of 96,000 active. P33261. CYP2C19 Supersomes, luciferin-H EGE luminescence, 30 min;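 active = CYP2C19 inhibition above a set limit at 5 µM in the primary screen, cut at about 50% in these data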
Target sequence (P33261 whole entry, looked up): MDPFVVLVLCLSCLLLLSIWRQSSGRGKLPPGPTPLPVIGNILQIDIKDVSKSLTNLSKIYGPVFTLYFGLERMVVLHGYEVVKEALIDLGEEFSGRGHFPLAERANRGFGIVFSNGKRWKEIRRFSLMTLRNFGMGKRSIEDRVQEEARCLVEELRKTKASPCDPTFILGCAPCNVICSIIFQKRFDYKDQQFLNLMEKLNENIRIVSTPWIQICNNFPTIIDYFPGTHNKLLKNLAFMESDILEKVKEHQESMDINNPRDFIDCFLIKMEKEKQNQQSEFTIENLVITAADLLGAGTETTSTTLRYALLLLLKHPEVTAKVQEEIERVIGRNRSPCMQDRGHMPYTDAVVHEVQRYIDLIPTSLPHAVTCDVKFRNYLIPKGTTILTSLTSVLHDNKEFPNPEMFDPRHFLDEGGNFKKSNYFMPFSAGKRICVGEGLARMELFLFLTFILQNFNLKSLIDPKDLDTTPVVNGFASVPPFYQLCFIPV
CYP2C19 act = increases human CYP2C19 enzyme activity | recombinant CYP2C19, luciferin-H EGE luminescence; active compounds read high; 0 = fully inhibited enzyme, 1 = untreated enzyme | activation factor at 5 µM | 96,000 tested, under 10 active;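 active = activation factor of at least 2 at 5 µM in the primary screen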
CD11b adhes inh = blocks human CD11b/CD18 adhesion to fibrinogen; P05107+P11215; K562 CD11b/CD18 adhesion to fibrinogen, ATPlite luminescence; Mn2+ added to activate the integrin; inhibition, % at 10 µM; 0.54% of 93,000 active; AID 1497;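 active = primary inhibition of 50% or more at 10 µM, then 40% or more on retest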
Mac1 fbg enh = increases human CD11b/CD18 adhesion to fibrinogen | K562 CD11b/CD18 adhesion to fibrinogen, ATPlite luminescence | AID 1499 | P05107+P11215 | 0.07% of 93,000 active | activation, % at 10 µM;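 active = 10 µM primary screen giving 50% or more activity, confirmed by 40% or more on retest at that dose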
A number is an active result; 0 = inactive; - = no result given.

SMILES	CYP2C9 activ	CYP2C9 inhib	CYP2C19 inhib	CYP2C19 act	CD11b adhes inh	Mac1 fbg enh
Cc1ccc(C(=O)C2CCN(CC(=O)Nc3ccc4c(c3)OCCO4)CC2)cc1	0	62	0	0	0	0
O=C(c1cc(-c2cccs2)on1)N1CCN(c2ccc(F)cc2)CC1	0	0	0	0	-	-
C#CCOC(=O)Nc1cccn(Cc2c(Cl)cccc2Cl)c1=O	2	0	65	0	0	0
Cc1cc(C)nc(SCCCn2c(=O)[nH]c3ccccc32)n1	0	0	97	0	0	0
O=C(Cc1coc(-c2ccc(F)cc2)n1)Nc1ccccc1	0	61	86	0	0	0
COc1ccccc1N1CCN(C(=O)Cn2nnc(-c3ccncc3)n2)CC1	0	0	0	0	0	0
O=C(CCN1C(=O)c2ccccc2C1=O)Nn1cnnc1	0	90	0	0	0	0
COc1ccc(C(=O)Nc2nc(C)c(C)s2)cc1OC	0	0	0	0	0	0
Clc1ccc(CNc2nnnn2-c2ccccc2)c(Cl)c1	0	53.2	97.8	0	0	0
O=C(c1cc(-c2ccncc2)nc2ccc(Br)cc12)N1CCN(c2ccccn2)CC1	0	98	79	0	0	0
COc1ccc2oc(=O)c(C(=O)Oc3ccc(NC(C)=O)cc3)cc2c1	0	0	0	0	-	-
COc1ccc(CCn2c(-c3ccco3)nc3nc4ccccc4nc32)cc1	0	81.7	82.8	0	0	0
Cn1c(SCC(=O)Nc2ccc3nc(SCC(=O)N4CCCC4)sc3c2)nnc1-c1ccc(N)cc1	0	0	0	0	0	0
COc1ccc(S(=O)(=O)n2cnc3cc(C)c(C)cc32)cc1	0	87.3	95.5	0	0	0
O=C(O)CCC(=O)N1CC=C(c2ccccc2)CC1	0	0	0	0	0	0
COc1nc(N2CCCCCC2)nc(N2CCCCCC2)n1	0	50.8	0	0	0	0
CCN(CCCCN1C(=O)c2ccccc2C1=O)c1ccc2c(c1)C(=O)N(C)C2=O	0	0	0	0	0	0
CC(C)(C)NC(=O)Cn1nnc(-c2ccc(Cl)cc2)n1	0	0	0	0	0	0
CCNC(=S)NNC(=O)Nc1ccccc1	0	0	0	0	0	0
CCc1nc(N2CCOCC2)c(C#N)c2c1CCCC2	0	0	77.8	0	0	0
Cn1c(SC2CCCCC2=O)nnc1-c1ccncc1 (stereo not given)	0	0	70	0	-	-
O=C(CCC(=O)OCC(=O)c1ccccc1)NC1CCCCC1	0	0	0	0	0	0
C=CCNS(=O)(=O)c1nc(C)c(Cl)c(C)c1C#N	0	0	0	0	0	0
Cc1ccc(S(=O)(=O)NC2CCCc3ccccc32)cc1C (stereo not given)	0	0	0	0	0	0
O=C(NCCc1ccc(O)cc1)c1ccc(Cl)cc1	2.3	0	0	0	-	-
SMILES	CYP2C9 activ	CYP2C9 inhib	CYP2C19 inhib	CYP2C19 act	CD11b adhes inh	Mac1 fbg enh
C[C@H](NC(=O)Nc1ccccc1F)C(=O)O	0	0	0	0	0	0
CCCc1nnc(NC(=O)Cn2c(=O)oc3cc(Br)ccc32)s1	0	67.6	0	0	0	0
CC(c1nnc(SCC(=O)N2CC(=O)Nc3ccccc32)n1Cc1ccccc1)N(C)C (stereo not given)	0	0	0	0	0	0
CCOC(=O)c1sc2ncn(C(CC)C(=O)OC)c(=O)c2c1C (stereo not given)	0	96.0	70.2	0	0	0
CC1CCCC(NS(=O)(=O)c2ccc3c(c2)OCCO3)C1C (stereo not given)	0	61	97	0	0	0
C=C(C)Cn1c(COc2ccccc2)nnc1SCC(=O)O	0	0	0	0	0	0
COc1ccc(C(=O)NCc2nnc(SCC(=O)Nc3cccc(C(F)(F)F)c3)o2)cc1OC	0	0	54	0	0	0
CC(C)OC(=O)CC(=O)CSc1nc2c(cc1C#N)CCCCCC2	0	63.0	0	0	0	0
Brc1ccccc1-c1nnc2sc(-c3ccc4c(c3)OCCO4)nn12	0	96	74	0	0	0
OCCN1CCN(c2ncnc3ccc(Br)cc23)CC1	0	0	0	0	0	0
Cc1cc(C)nc(-n2nc(C)c(Br)c2Nc2ccc(Br)cc2)n1	0	0	69.5	0	0	0
OC(COC(c1ccc(F)cc1)c1ccc(F)cc1)CN1CCc2ccccc2C1 (stereo not given)	-	-	-	-	0	0
O=C(CNc1c(Br)cc(Br)cc1Br)NN=C1CCCCC1	-	-	-	-	0	0
